In the library only some 2.3% were active in any assay of this set; here they are far more common.
CHT PAM: allosteric activators of human choline transporter CHT; Q9GZV3; CHT-expressing cells, membrane potential dye, choline EC20; stronger effect = higher value; LV-AA mutant CHT in HEK293 cells; B-score at 10 µM; 310,000 compounds, 0.49% hits;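 active means initial fluorescence not abnormally high and integrated response B-score, plate-corrected, over 3 SD above library mean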
ANO1 block: inhibitors of mouse TMEM16A calcium-activated chloride channel; Q8BHY3; HEK293 TMEM16A/YFP iodide influx fluorescence, ionomycin; normalized B-score (activity score, 25-100; higher = stronger inhibition) at 10 µM; 310,000 compounds, 1.2% hits; AID 588511;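 active means ratio plate-corrected score three or more library SD toward inhibition, starting fluorescence score within five deviations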;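 further: score derived from kinetic fluorescence span divided by baseline fluorescence per well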
Target sequence (Q8BHY3 whole entry, looked up): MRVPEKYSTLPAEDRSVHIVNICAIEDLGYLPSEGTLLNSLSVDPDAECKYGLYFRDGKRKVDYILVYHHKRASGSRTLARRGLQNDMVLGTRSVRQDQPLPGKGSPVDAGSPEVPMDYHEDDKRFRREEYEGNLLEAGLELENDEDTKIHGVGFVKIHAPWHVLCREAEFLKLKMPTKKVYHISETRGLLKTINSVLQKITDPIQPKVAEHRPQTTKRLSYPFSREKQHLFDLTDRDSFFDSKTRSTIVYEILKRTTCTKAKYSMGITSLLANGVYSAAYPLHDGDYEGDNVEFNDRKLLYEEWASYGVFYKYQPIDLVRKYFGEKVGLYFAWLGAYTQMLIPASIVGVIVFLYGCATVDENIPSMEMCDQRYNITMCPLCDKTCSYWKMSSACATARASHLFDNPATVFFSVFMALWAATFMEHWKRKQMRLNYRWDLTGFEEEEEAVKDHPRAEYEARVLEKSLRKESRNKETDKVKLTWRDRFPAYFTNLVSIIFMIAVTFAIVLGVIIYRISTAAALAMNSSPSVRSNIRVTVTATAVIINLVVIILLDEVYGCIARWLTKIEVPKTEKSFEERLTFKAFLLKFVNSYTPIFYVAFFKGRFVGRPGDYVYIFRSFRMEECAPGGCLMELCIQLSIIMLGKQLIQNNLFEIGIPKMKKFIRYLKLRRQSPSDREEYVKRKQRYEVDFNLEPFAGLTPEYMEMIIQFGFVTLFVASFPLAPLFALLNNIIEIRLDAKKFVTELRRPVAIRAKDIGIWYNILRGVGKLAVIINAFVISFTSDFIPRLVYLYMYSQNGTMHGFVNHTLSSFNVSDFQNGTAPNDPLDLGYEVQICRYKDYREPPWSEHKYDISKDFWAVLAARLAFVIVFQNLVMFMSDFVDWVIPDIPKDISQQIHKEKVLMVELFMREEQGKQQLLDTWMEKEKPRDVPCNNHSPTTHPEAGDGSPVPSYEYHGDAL
TMEM16A act: mouse TMEM16A channel activation, primary screen. Q8BHY3. HEK293 TMEM16A/YFP-H148Q/I152L, iodide quench fluorescence; stronger effect = lower value. B-score at 10 µM. 340,000 compounds, 0.3% hits;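 active means fluorescence-ratio B-score plate-corrected deviation score at least 3 library SD below zero, with starting fluorescence score within 5 deviations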;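 further: channel opened by trigger with iodide after compound preincubation; score built on the fluorescence ratio of max minus min over baseline; more negative score means more quench and so TMEM16A activation or potentiation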
CHT block: human CHT choline transport inhibition | Q9GZV3 | CHT-expressing cells, membrane potential dye, choline response; stronger effect = lower value | B-score at 10 µM | 310,000 compounds, 0.86% hits | AID 488975;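 active means B-score over 3 SD under the library average, and starting fluorescence ratio not unusually high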;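 further: choline stimulus applied at its EC90 after an EC20 pre-addition; B-score computed on integrated fluorescence ratio after choline addition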
CHT activ conf: human CHT activation, confirmatory screen | 2,500 compounds, 91% hits | activation, % at 10 µM | AID 504833 | CHT-expressing cells, membrane potential dye fluorescence (FDSS); % of choline EC20–EC90 response window; HEK293 expressing CHT LV-AA mutant; choline added at its EC20 | shares compounds with CHT PAM;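 active means primary screen active, with duplicate mean activation above negative control mean plus 3 SD, cut at about 11% in these data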
HEK293 MP dye: activity in parental HEK293 cells lacking CHT; ratio readout change at 10 µM, hits read low; 2,500 compounds, 62% hits; membrane potential dye fluorescence (FDSS); measured after EC20 choline addition; shares compounds with CHT PAM;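 active means duplicate-averaged ratio beyond 3 SD from buffer wells, up or down, though filed actives are nearly all decreases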
Large screens that a line does not name were inactive (follow-up assays come after a bar, where shown); ! = a repeat was not active.

CSc1cccc(NC(=S)N2CCC(c3ccccc3)C2)c1 (stereo unspecified)	none
O=C(O)COc1ccc(/C=C/c2nc3ccc([N+](=O)[O-])cc3s2)cc1	CHT PAM 6.7 | CHT activ conf 46 | HEK293 MP dye -52
O=S(=O)(c1ccc(NC(=S)NN=C2CCCCC2)cc1)N1CCOCC1	none
COC(=O)CSc1nc2sc3c(c2c(=O)n1-c1ccccc1)CCN(C)C3	none
CCOc1ccc(N2C(=O)C3ON(C)C(c4ccc([N+](=O)[O-])cc4)C3C2=O)cc1 (stereo unspecified)	none
O=C(c1ccccc1[N+](=O)[O-])N1CCCN(C(=O)c2ccccc2[N+](=O)[O-])CC1	none
CCn1c(/C=C/c2cc(Br)ccc2O)nc2ccccc2c1=O	none
O=C(NC1CCCC1)C(c1ccc(F)cc1)N(Cc1ccc(F)cc1)C(=O)c1ccn[nH]1 (stereo unspecified)	none | CHT activ conf 25 | HEK293 MP dye inactive
CCONc1ncnc2nonc12	none
CN(c1ccccc1C(=O)N1CCc2ccccc2C1)S(C)(=O)=O	none
Cc1cccc(-c2nc3ccccc3c(=O)n2N)c1	none
CCOC(=O)C(NC(=O)CC)(Nc1sc2c(c1C(=O)OC)CCN(C)C2)C(F)(F)F (stereo unspecified)	CHT PAM 7.48 | CHT activ conf 26.5 | HEK293 MP dye -49.3
Cc1ccnc(SCCn2c(N3CCN(c4ccccc4)CC3)nc3c2c(=O)[nH]c(=O)n3C)n1	CHT PAM 7.96 | CHT activ conf 48.1 | HEK293 MP dye -40.7
CCc1nccn1Cc1cc(C=O)ccc1OC	none | CHT activ conf 61.1 | HEK293 MP dye -43.9
Cn1c(=O)c2c(nc(N3CCOCC3)n2CCSc2ncccn2)n(C)c1=O	CHT PAM 8.62 | CHT activ conf 74.6 | HEK293 MP dye -78.9
N#Cc1ccccc1OCC(=O)Nc1cc(S(=O)(=O)N2CCCCC2)ccc1N1CCOCC1	none (no result: CHT PAM, ANO1 block, CHT block)
COC(=O)c1cc2c(=O)n3ccccc3nc2n(Cc2cccnc2)c1=N	CHT PAM 6.8 (no result: TMEM16A act) | CHT activ conf 40 | HEK293 MP dye -55
O=C(CCCNC(=O)c1ccc(Cl)cc1)Nc1ccccc1F	none
CC[n+]1ccc(C[n+]2ccccc2)c2ccccc21	CHT PAM 11 | CHT activ conf 85 | HEK293 MP dye -87
C[C@H](CO)N1C[C@H](C)[C@@H](CN(C)S(=O)(=O)c2ccc(F)cc2)Oc2ccc(NC(=O)Cc3ccccc3)cc2C1=O	none (no result: CHT PAM, ANO1 block, CHT block)
O=C(/C=C/c1ccc([N+](=O)[O-])cc1)OCC(=O)N1c2ccccc2Sc2ccccc21	none
O=C(NCc1cccc2[nH]ccc12)C1CCC(=O)N(CCc2ccc(Cl)cc2)C1 (stereo unspecified)	none
COC(=O)C1=C(C)NC(=O)/C1=C\c1cc(C)n(-c2c(C)cccc2C)c1C	none | CHT activ conf 16 | HEK293 MP dye inactive
CN(Cc1c(F)cccc1Cl)C(=O)c1ccc(NC(=O)CC2SC(N3CCCC3)=NC2=O)cc1 (stereo unspecified)	none
Clc1cnc(N/N=C/c2ccncc2)c(Cl)c1	none | CHT activ conf 36.6 | HEK293 MP dye -44.1
Nc1c2c(nc3ccccc13)N(c1ccccc1)CC2	none
O=C(Nc1ccc(Cc2ccncc2)cc1)c1ccc(N2CCOCC2)c([N+](=O)[O-])c1	none
C[n+]1ccc(/C=C/c2cccs2)cc1	none | CHT activ conf 62 | HEK293 MP dye -42
COC1=C(Nc2ccccc2OC)C(=O)c2ccccc2C1=O	CHT PAM 8.74 | CHT activ conf 36.7 | HEK293 MP dye -41.4
COc1ccc(OC)c(S(=O)(=O)N2CCC(C(=O)Nc3ccc(C)c(C)c3)CC2)c1	none
CC(=O)c1cccc(NC(=O)COC(=O)CCNS(=O)(=O)c2ccccc2)c1	none (no result: CHT PAM, ANO1 block, CHT block)
Cc1ccc2nc3ccc(N4CCCC4)nn3c(=O)c2c1	none | CHT activ conf 44.3 | HEK293 MP dye -46.4
CC1CCN(C(=O)COC(=O)C2CCN(S(=O)(=O)c3ccc(Cl)c(C(F)(F)F)c3)CC2)CC1	none
CCN1CCN(c2nc3c(C)cccn3c(=O)c2C=C(C#N)C#N)CC1	CHT PAM 7.28 | CHT activ conf 50.0 | HEK293 MP dye -60.7
CCOC(=O)c1c(C)[nH]c(C)c1C(=O)CN1C(=O)NC(CC(C)C)C1=O (stereo unspecified)	none
COc1ccccc1N1CCN(c2cc(N3CCCC3)nc(C)n2)CC1	CHT PAM 7.47 | CHT activ conf 53.7 | HEK293 MP dye -47.7
COc1cc2c(cc1OC)-c1cc3ccc(OC)c(OC)c3c[n+]1CC2	none | CHT activ conf 36 | HEK293 MP dye -24
COc1ccc(Nc2nnc(SCC(=O)N3CC(=O)Nc4ccccc43)s2)cc1	none
O=C1C(NS(=O)(=O)c2cccs2)=C(N2CCOCC2)C(=O)c2ccccc21	CHT PAM 7.17 | CHT activ conf 40.8 | HEK293 MP dye -40.5
C=CCN(CC=C)c1ncnc2[nH]ncc12	none (no result: CHT PAM, ANO1 block, CHT block)
Cc1cc(C)n2nc(C(=O)N/N=C/c3ccco3)nc2n1	CHT PAM 7 | CHT activ conf 59 | HEK293 MP dye -60
COCCn1c(Cc2ccccc2)nnc1SCc1ccc([N+](=O)[O-])cc1	none | CHT activ conf 20.7 | HEK293 MP dye inactive
COc1ccc(NC(=O)COC(=O)c2c3c(nc4ccccc24)CCCC3)cc1Cl	none | CHT activ conf 13 | HEK293 MP dye inactive
CC1CCCN(c2c3c(nc4ccccc24)CCCC3)C1 (stereo unspecified)	none | CHT activ conf 20.2 | HEK293 MP dye inactive
Cc1noc(C)c1COC(=O)C1CCN(S(=O)(=O)c2c(Cl)cccc2Cl)CC1	none
CCOc1cc(-c2sc(Nc3ccc(CC)cc3)n[n+]2-c2ccccc2)ccc1OC	none | CHT activ conf 42 | HEK293 MP dye inactive
Cc1ccc(C(=O)CNc2cccc([N+](=O)[O-])c2)cc1	none
C=CCn1c(SC(C)C(=O)NCCC2=CCCCC2)nc2ccccc2c1=O (stereo unspecified)	none | CHT activ conf 27 | HEK293 MP dye inactive
COc1ccc(S(=O)(=O)NCC(c2cccs2)N2CCc3ccccc3C2)cc1 (stereo unspecified)	none
CN(C)c1ccc2c3c(ccc(N(C)C)c13)COC2	CHT PAM 14.6 | CHT activ conf 24.4 | HEK293 MP dye -31
O=C(c1ccc(C(F)(F)F)cc1)N1CCC(=O)N(C(COCc2ccc(C(F)(F)F)cc2)Cc2ccccc2)CC1 (stereo unspecified)	none
CCCCn1c(N)c(N(CC(C)C)C(=O)CSCC(=O)Nc2ccc(OC)cc2)c(=O)[nH]c1=O	none | CHT activ conf inactive | HEK293 MP dye inactive

High-throughput results as filed in PubChem.
